The list is not random: actives were taken first. Their share in the collection is about 8.9%.
SW480 rerep: DNA re-replication induction in SW480 cells. SW480 DNA re-replication, Hoechst DNA content imaging, 48 h. Potency, µM (titrated, usually from 46.1 µM), without a hit: top-dose re-replication activation, hits mostly activators. 1.8% of 340,000 active; further: potency means the concentration at half of the fitted maximal effect; % of control where 0% means no effect; nearly all actives have a fitted effect of over 55% in size
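Per well, 250 cells were exposed to pinned compound for 48 hr. Nuclear DNA was visualised with Hoechst (40 min, 37 C) and total object intensity recorded by fluorescence scanning.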
DRD3 agonist: activates the human D3 dopamine receptor | P35462 | D3R DiscoveRx beta-arrestin cells, luminescence, 90 min | max activation, % | 0.58% of 410,000 active; in the data active means max activation above about 30%; further: 0% is about no effect
Target sequence (P35462 whole entry, looked up): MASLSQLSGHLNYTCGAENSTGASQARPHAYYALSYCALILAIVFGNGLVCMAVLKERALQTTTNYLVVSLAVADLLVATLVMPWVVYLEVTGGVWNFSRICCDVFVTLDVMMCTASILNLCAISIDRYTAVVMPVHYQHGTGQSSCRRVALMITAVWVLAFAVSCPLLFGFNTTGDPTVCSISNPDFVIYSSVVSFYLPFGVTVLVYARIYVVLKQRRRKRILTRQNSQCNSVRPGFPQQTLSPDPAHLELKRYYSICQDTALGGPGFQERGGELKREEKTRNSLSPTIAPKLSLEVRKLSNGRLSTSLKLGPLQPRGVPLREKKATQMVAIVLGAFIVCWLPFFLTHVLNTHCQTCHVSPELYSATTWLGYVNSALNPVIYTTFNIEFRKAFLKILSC
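Cells at 1500/well, incubated overnight, then treated with pinned compounds (dopamine as control) for 90 min at 37 degrees C. DiscoveRx reagent added for 30 - 60 minutes at room temperature; luminescence read.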
KB-3-1 cytotox: kills parental KB-3-1 adenocarcinoma cells | Potency, µM (top dose mostly 46.1 µM), actives largely listed as cytotoxic | AID 1347075 | KB-3-1 viability, CellTiter-Glo ATP luminescence, 72 h | 1.4% of 400,000 active; further: potency means the concentration at half of the fitted maximal effect; on the % scale 0 is the no-effect control and ±100 the full control effect; nearly all actives have a fitted effect of over 60% in size
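Parental KB-3-1 viability, qHTS format: 72 h compound exposure, 37 °C; CellTiter-Glo; media-only wells and DMSO plates as controls; concentration-effect fits on corrected data.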
KB-V1 MDR tox: kills drug-selected multidrug resistant KB-V1 cells; Potency, µM (titrated, usually from 46.1 µM), most hits filed as cytotoxic; KB-V1 MDR cells viability, CellTiter-Glo, 72 h; AID 1347076; 3.4% of 400,000 active; further: potency means the concentration at half of the fitted maximal effect; on the % scale 0 is the no-effect control and ±100 the full control effect; nearly all actives have a fitted effect of over 60% in size
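Cytotoxicity via CellTiter-Glo luminescence after 72 h compound exposure at 37 degrees C. Cells: drug-selected KB-V1 line, DMEM phenol-red free plus 10% FBS. Compounds tested at multiple concentrations; normalized data fitted to concentration-effect curves.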
MCF10A rerep: DNA re-replication induction in MCF 10a cells; 2.9% of 350,000 active; MCF 10A DNA re-replication, Hoechst nuclear intensity, 48 h; Potency, µM (top dose mostly 46.1 µM), without a hit: at the top dose activity, positive = re-replication, most hits filed as activators; further: potency means the concentration at half of the fitted maximal effect; % of control where 0% means no effect; nearly all actives have a fitted effect of over 50% in size
D3 antag: D3 dopamine receptor (human) antagonism. D3R cells, DiscoveRx beta-arrestin luminescence, antagonist mode; hits give low values. max response, negative = inhibition, %. 2.5% of 360,000 active; in the data active means max response below about -50%; inconclusive means no clear call, values can overlap the other calls; further: on the % scale 0 is the no-effect control and ±100 the full control effect
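Cells expressing the human receptor were seeded at 1500 cells/well, incubated overnight at 37 degrees C in 5% CO2, then exposed to library compounds with dopamine controls for 90 minutes at 37 degrees C before luminescent detection.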
Starred values were filed as active, the others as inactive; i = inactive; u = inconclusive; x = not tested or not shown; ! = not confirmed by another sample; [ ] = remark or other dose. Unless noted, the call rests on the fitted dose curve; in most records, active means well fitted curve in the direction sought with a large enough effect; inconclusive means small, poorly fitted or top-dose-only effect, or another doubt; inactive means no such curve, though single readings can be large; an effect the other way counts as inactive or inconclusive.

SMILES | SW480 rerep | DRD3 agonist | KB-3-1 cytotox | KB-V1 MDR tox | MCF10A rerep | D3 antag
COc1ccc(C(=O)C(CN2CCOCC2)c2ccccc2)cc1F (stereo not drawn) | u | -22.0 | u | u | 11.6µM* | -21.1
Cc1c(C(=O)NCCSCc2ccc(Cl)cc2Cl)cccc1[N+](=O)[O-] | 19.6% | 0.4 | u | 25.9µM* | u | 14.8
CCOC(=O)C1CCN(C(=O)c2c(C)oc3c2C(=O)c2ccccc2C3=O)CC1 | 11.6µM* | -0.5 | u | 18.4µM* | u | u
S=c1c2c(nc3nc[nH]n13)CCC2 | u | -9.6 | i | i | 1.2% | -24.6
Cc1ccc(Nc2c(-c3c[nH]c4ccccc34)nc3ccccn23)cc1 | x | -5.2 | i | i | x | x
COCCCNC(=O)CN1C(=O)c2cccnc2Sc2ccccc21 | x | 1.5 | i | i | x | x
Cc1cc(C)n2nc(SCC(=O)Nc3ccccc3)nc2n1 | -1.0% | 1.6 | i | u | 1.0% | 13.6
CCCC1CCc2c(sc(NC(=O)c3cccs3)c2C(N)=O)C1 (stereo not drawn) | u | 19.8 | i | i | u | -93.8*
COC(=O)c1ccccc1NC(=O)c1nc(-c2ccc(Cl)cc2)n2c1CCCCC2 | x | -11.6 | i | u | x | x
CN[C@@H]1[C@@H](O[C@H]2O[C@H](CO)[C@@H](N)[C@H](O)[C@H]2O)O[C@H]2C[C@@H](N)[C@@H](O[C@H]3[C@H](O)[C@@H](O)[C@H](N)C[C@@H]3N)O[C@@H]2[C@@H]1O | x | 5.4 | x | x | x | x
COc1cccc(NC(=O)CN(C)C(=O)c2c(C)nn(CC(C)C)c2Cl)c1 | -2.3% | -8.5 | i | i | 8.6% | 3.7
CN=C1c2cc3cc(OC)ccc3n2CCN1Cc1ccccc1 | 11.2µM* | -8.4 | 8.2µM* | 16.4µM* | 20.6µM* | -14.2
CCCCCCC(=O)N1C/C=C\C(c2ccc(OC)cc2)N(Cc2ccc(F)cc2)C(=O)[C@H]1Cc1ccccc1 (stereo partly drawn) | -89.8%[9.22 µM] | -11.1 | i | u | -16.9% | 0.0
CCC(C)n1c(NC(=O)c2ccccc2)c(C#N)c2nc3ccccc3nc21 (stereo not drawn) | 5.17µM* | -2.4 | u | u | 1.3µM* | -10.9
Cc1ccc(NC(c2ccc(Cl)cc2)c2nnc(-c3cccc(F)c3)o2)cc1C (stereo not drawn) | x | 4.0 | i | i | x | x
CCc1cc(C(=O)Nc2cc(S(=O)(=O)N(CC)CC)ccc2N2CCOCC2)sc1C | -2.1% | -4.6 | i | i | u | 2.6
CO[C@H]1[C@H](O[C@H]2O[C@@H](C)[C@@H](O[C@@H]3C[C@](C)(O)[C@H](O)[C@H](C)O3)[C@@H](N(C)C)[C@@H]2O)[C@@H](CC=O)C[C@@H](C)[C@@H](O[C@H]2CC[C@H](N(C)C)[C@H](C)O2)/C=C\C=C/C[C@@H](C)OC(=O)C[C@H]1O | -8.2%[20.6 µM] | x | x | x | -5.1%[20.6 µM] | x
COc1ccc(/C(C)=N/Nc2ncc(Cl)cc2Cl)c(O)c1 | u | 22.3 | i | u | 16.4µM* | 24.5
COCCCn1c(C(=O)NCCN2CCOCC2)cc2c(=O)n3cccc(C)c3nc21 | u | 1.7 | u | u | u | -54.2*
COc1cc(CNc2ncnc3c2ncn3[C@H]2CN(Cc3ccc(-c4ccccc4)cc3)C[C@@H](CO)O2)cc(OC)c1OC | x | -1.6 | u | i | x | 0.0
COc1ccc(-c2sc3cc4c(cc3c2C#Cc2cncn2C)OCO4)cc1 | 5.7% | -4.5 | i | i | -0.7% | -1.1
O=C(Nc1ccc2nc(SCc3ccc(Cl)cc3)sc2c1)c1ccccc1C(=O)N1CCOCC1 | 3.4% | 6.2 | i | i | 6.51µM* | 0.0
CCOC(=O)CSc1nc2nc(C)cc(C)n2n1 | -4.6% | 1.3 | i | i | 7.7% | 0.2
N#C/C(=C\c1c(N2CCOCC2)nc2ccccn2c1=O)C(=O)NC1CCS(=O)(=O)C1 (stereo not drawn) | u | -9.2 | i | i | 5.8µM* | -7.3
O=C[C@H](O)[C@@H](O)[C@H](O[C@H]1O[C@H](CO)[C@@H](O[C@H]2O[C@H](CO)[C@@H](O)[C@H](O)[C@H]2O)[C@H](O)[C@H]1O)[C@H](O)CO | x | 8.9 | x | x | x | x
SMILES | SW480 rerep | DRD3 agonist | KB-3-1 cytotox | KB-V1 MDR tox | MCF10A rerep | D3 antag
COc1ccccc1N1CCN(C(=O)C2c3ccccc3Oc3ccccc32)CC1 | 5.8µM* | -10.3 | 1.84µM* | 2.59µM* | 1.84µM* | -10.5
Cc1nn(Cc2ccc(Cl)cc2Cl)c(C)c1NC(=O)NC12CC3CC(CC(C3)C1)C2 | 2.7% | -3.7 | u | 14.6µM* | u | -3.7
COc1ccc(S(=O)(=O)NCc2ccccn2)cc1NC(=O)c1ccccc1 | 9.2µM* | -2.7 | 13µM* | u | 20.6µM* | -0.5
COCCCNc1nc2ccccc2nc1NS(=O)(=O)c1ccc(OC)cc1 | -0.5% | 1.6 | i | i | -3.2% | 13.3
O=C(CSc1nccn(-c2ccc(Br)cc2)c1=O)NCc1ccccc1 | -2.7% | 0.8 | i | 13µM* | 19.3% | 17.6
CCc1ccc(CNC(=O)Cn2nc(C)c3nn(-c4ccc(Cl)cc4)c(C)c3c2=O)cc1 | x | -1.7 | x | x | x | x
O=C(NC1CCCCC1)C(c1ccco1)N(CCc1ccccc1)C(=O)C(F)(F)F (stereo not drawn) | 1.4% | -3.6 | u | 7.31µM* | 1.7% | -7.1
CCOC(=O)c1[nH]c(C)c(C(=O)Nc2cc(Cl)ccc2C)c1C | 0.82µM* | -14.1 | u | 0.461µM* | u | -13.6
N#C/C(=C\c1c(Oc2ccccc2F)nc2ccccn2c1=O)C(=O)NC1CCS(=O)(=O)C1 (stereo not drawn) | u | 7.7 | i | i | 16.4µM* | 1.0
CC1CCCCC1N1CN=C(Nc2nc3ccccc3s2)NC1 (stereo not drawn) | -0.2% | 1.5 | i | 18.4µM* | 6.0% | 2.2
O=c1cnn([C@@H]2O[C@H](CO)[C@@H](O)[C@H]2O)c(=O)[nH]1 | 3.4% | 0.9 | u | 4.11µM* | 9.7% | 0.0
CN(C(=O)c1cccc(NC(=O)Cc2ccc(NC(=O)C3CCCN(C(=O)C4CCCCC4)C3)cc2)c1)C1CCCC1 (stereo not drawn) | u | -20.5 | i | i | 15.2% | 12.5
O=C(N/N=C/c1ccco1)c1cc(-c2cccc(Br)c2)nc2ccccc12 | 13.1% | 3.3 | u | u | u | 22.3
Cc1ccc(NC(=O)c2sc(-n3nc(C)c(Cc4ccc5c(c4)OCO5)c3C)nc2C)cc1C | x | -6.9 | i | i | x | x
CSc1nc(N)c2c3c(sc2n1)CN(C)CC3 | -18.6% | 3.6 | i | i | 5.6% | -52.2*
COc1ccc(CNC(=O)C2CCN(c3nc4ccccc4[nH]3)CC2)c(OC)c1 | x | -4.1 | i | i | x | x
COCCNC(=O)c1ccc(C)cc1C | 1.1% | -6.8 | i | i | 3.1% | -1.1
Cc1cc(C)cc(-n2ccn3c(CC(C)(C)CC(=O)O)nnc3c2=O)c1 | x | 12.0 | i | i | x | x

Compound activity: PubChem BioAssay, National Center for Advancing Translational Sciences (NCATS)
